Measured values: PubChem BioAssay (NCATS)
Results filed as inconclusive are left out. The source made the active and inactive calls. Calls follow the shape of the dose curve; as a rule, active = well fitted inhibition curve with a large enough effect; inconclusive = small, poorly fitted or top-dose-only effect; inactive = flat fitted curve, though single readings scatter.

Key:
Assay in all cases: qHTS profiling for inhibitors of Plasmodium falciparum proliferation (AID 504749); also: nearly all actives have a fitted effect of over 60% in size
Conditions in all cases: P. falciparum in erythrocytes, SYBR Green DNA, 72 h; series mostly up to 28.7 µM
[1] = system: ATS95
Outline: (§1)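 Readout was DNA-dye fluorescence from lysed cultures, ex 485/em 535 nm. Parasitized red cells had grown 72 h with compound; data scaled between 0.29 uM artemisinin and DMSO wells and corrected using vehicle-only plates.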

[2] = system: C2A
Outline: as §1

[3] = system: CP185
Outline: as §1

[4] = system: CP191
Outline: as §1

[5] = system: CP192
Outline: as §1

[6] = system: CP194
Outline: as §1

[7] = system: CP201
Outline: as §1

[8] = system: CP203
Outline: as §1

[9] = system: CP211
Outline: as §1

[10] = system: CP217
Outline: as §1

[11] = system: CP237
Outline: as §1

[12] = system: CP238
Outline: as §1

[13] = system: CP247
Outline: as §1

[14] = system: CP250
Outline: as §1

[15] = system: CP252
Outline: as §1

[16] = system: CP256
Outline: as §1

[17] = system: CP260
Outline: as §1

[18] = system: CP265
Outline: as §1

[19] = system: CP262
Outline: as §1

[20] = system: CP215
Outline: as §1

Measured: Potency

CCN(CC)CCOc1ccc2nc(N(C)C)sc2c1
not listed: [19] | [20]
inactive: all other assays above

O=C(O)CCC(=O)c1ccc(-c2ccccc2)cc1
not listed: [20]
inactive: all other assays above

O=c1[nH]c(=O)n([C@H]2C[C@H](O)[C@@H](CO)O2)cc1/C=C/Br
not listed: [17]
inactive: all other assays above

CC(C)(C)CC(C)(C)c1ccc(OCCO)cc1
not listed: [16]
inactive: all other assays above

C[C@@](Cc1ccc(O)c(O)c1)(NN)C(=O)O
not listed: [11] | [17]
inactive: all other assays above

C[C@H](CCCC(C)(C)O)[C@H]1CC[C@H]2[C@@H]3CC=C4C[C@@H](O)CC[C@]4(C)[C@H]3CC[C@]12C
not listed: [11] | [14]
inactive: all other assays above

Cc1c(C)c2c(c(C)c1OC(=O)CCC(=O)O)CC[C@@](C)(CCC[C@H](C)CCC[C@H](C)CCCC(C)C)O2
not listed: [11] | [17]
inactive: all other assays above

COc1ccc(/C=C/C(=O)OCCC(C)C)cc1
not listed: [14]
inactive: all other assays above

Cc1ncc(C[n+]2csc(CCO)c2C)c(N)n1
not listed: [16] | [20]
inactive: all other assays above

CCCCCc1ccc(C)cc1O
not listed: [13]
inactive: all other assays above
